Results: article PMC7862700, “An all-to-all approach to the identification of sequence-specific readers for epigenetic DNA modifications on cytosine”

Experiments:
Experiment in all cases: DAPPL (digital affinity profiling via proximity ligation, sequencing); 10 mM Tris-HCl pH 7.5, 50 mM NaCl, 1 mM DTT, 4% glycerol, room temperature, 30 min; GST-TFs on glutathione beads, 16-mer random dsDNA library, 0.1% formaldehyde crosslink after washing; high values mean tight binding
FLI1 = target: T1, FLI1 (Homo sapiens, UniProt Q01543 1-452); conditions: protein: recombinant; tags: N-terminal GST; dsDNA, one strand shown
T1 sequence: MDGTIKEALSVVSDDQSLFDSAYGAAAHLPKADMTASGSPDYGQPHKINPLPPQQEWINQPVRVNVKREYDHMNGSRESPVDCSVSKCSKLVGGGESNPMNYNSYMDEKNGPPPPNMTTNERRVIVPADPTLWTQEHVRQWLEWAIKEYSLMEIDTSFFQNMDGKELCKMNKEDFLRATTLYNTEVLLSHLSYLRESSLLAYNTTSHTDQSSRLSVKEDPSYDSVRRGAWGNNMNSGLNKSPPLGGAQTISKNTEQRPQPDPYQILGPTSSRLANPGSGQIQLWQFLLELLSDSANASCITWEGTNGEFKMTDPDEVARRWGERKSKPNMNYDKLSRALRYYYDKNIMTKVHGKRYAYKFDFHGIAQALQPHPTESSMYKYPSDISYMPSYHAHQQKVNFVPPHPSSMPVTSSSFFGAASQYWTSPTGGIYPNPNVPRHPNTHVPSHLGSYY
Method in brief: (§1)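 Human transcription factors were made in yeast as GST fusions, captured on glutathione beads and barcoded with DNA. With a tag-only sample included, the pool was incubated with 200 nmole of a random double-stranded 16-mer DNA library in Tris/NaCl/DTT/glycerol buffer at room temperature for 30 min, then crosslinked with 0.1% formaldehyde after washing, ligated by proximity, amplified and sequenced. For binding signal, each hexamer's read frequency for a factor is divided by its frequency for the tag-only sample.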

ELK1 = target: T2, ELK1 (Homo sapiens, UniProt P19419 1-428); conditions: protein: recombinant; tags: N-terminal GST; dsDNA, one strand shown
T2 sequence: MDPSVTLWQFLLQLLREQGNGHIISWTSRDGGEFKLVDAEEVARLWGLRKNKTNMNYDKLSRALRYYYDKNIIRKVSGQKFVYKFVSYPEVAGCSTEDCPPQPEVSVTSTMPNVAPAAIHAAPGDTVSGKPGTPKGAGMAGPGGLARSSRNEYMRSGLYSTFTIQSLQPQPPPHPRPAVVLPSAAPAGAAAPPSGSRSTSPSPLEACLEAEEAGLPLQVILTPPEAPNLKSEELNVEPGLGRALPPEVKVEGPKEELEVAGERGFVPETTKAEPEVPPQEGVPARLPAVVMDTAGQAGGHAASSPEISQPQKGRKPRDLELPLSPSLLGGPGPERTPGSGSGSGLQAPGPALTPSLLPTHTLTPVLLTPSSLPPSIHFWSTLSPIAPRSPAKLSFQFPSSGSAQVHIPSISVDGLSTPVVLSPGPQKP
Method in brief: as §1

GABPA = target: T3, GABPA (Homo sapiens, UniProt Q06546 1-454); conditions: protein: recombinant; tags: N-terminal GST; dsDNA, one strand shown
T3 sequence: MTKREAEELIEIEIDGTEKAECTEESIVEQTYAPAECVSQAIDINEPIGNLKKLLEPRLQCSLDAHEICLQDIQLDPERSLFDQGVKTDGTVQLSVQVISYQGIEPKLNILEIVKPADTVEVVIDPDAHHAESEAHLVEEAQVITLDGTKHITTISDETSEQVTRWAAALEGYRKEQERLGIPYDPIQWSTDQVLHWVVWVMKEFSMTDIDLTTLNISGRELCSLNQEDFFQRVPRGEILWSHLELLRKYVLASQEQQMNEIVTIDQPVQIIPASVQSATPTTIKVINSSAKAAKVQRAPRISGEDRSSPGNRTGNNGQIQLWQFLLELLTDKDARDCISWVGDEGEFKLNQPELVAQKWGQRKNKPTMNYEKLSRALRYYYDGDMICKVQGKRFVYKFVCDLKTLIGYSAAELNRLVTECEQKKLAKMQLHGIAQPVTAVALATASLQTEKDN
Method in brief: as §1

ERG = target: T4, ERG (Homo sapiens, UniProt P11308 1-479); conditions: protein: recombinant; tags: N-terminal GST; dsDNA, one strand shown
T4 sequence: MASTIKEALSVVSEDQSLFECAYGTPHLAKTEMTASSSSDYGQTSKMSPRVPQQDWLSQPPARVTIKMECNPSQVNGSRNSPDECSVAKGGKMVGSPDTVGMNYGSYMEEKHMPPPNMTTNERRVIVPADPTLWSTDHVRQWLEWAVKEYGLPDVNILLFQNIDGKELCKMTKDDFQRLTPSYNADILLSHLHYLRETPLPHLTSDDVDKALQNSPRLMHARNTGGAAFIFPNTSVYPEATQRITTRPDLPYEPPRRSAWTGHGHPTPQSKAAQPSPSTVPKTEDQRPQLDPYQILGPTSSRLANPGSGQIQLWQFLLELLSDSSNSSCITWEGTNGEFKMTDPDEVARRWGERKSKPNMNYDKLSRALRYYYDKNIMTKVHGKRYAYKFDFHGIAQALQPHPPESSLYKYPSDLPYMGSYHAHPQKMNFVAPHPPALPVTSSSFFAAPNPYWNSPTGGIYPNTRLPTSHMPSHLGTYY
Method in brief: as §1

ELF1 = ELF1 (Homo sapiens, UniProt P32519 1-619); conditions: protein: recombinant; tags: N-terminal GST; dsDNA, one strand shown
Method in brief: as §1

SPI1 = SPI1 (Homo sapiens, UniProt P17947 1-270); conditions: protein: recombinant; tags: N-terminal GST; dsDNA, one strand shown
Method in brief: as §1

SPIB = SPIB (Homo sapiens, UniProt Q01892 1-262); conditions: protein: recombinant; tags: N-terminal GST; dsDNA, one strand shown
Method in brief: as §1

ELK3 = target: T5, ELK3 (Homo sapiens, UniProt P41970 1-407); conditions: protein: recombinant; tags: N-terminal GST; dsDNA, one strand shown
T5 sequence: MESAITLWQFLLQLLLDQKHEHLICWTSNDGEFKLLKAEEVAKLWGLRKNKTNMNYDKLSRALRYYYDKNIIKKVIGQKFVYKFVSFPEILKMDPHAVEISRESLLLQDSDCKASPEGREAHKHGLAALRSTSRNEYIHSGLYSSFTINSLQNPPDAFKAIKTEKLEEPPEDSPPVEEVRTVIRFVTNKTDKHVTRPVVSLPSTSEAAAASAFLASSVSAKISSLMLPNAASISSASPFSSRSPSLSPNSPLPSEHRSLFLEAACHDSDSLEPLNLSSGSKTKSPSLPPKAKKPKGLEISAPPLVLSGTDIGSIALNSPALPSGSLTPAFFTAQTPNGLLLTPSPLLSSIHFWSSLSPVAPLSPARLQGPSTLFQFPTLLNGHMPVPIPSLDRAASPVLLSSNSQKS
Method in brief: as §1

FEV = target: T6, FEV (Homo sapiens, UniProt Q99581 1-238); conditions: protein: recombinant; tags: N-terminal GST; dsDNA, one strand shown
T6 sequence: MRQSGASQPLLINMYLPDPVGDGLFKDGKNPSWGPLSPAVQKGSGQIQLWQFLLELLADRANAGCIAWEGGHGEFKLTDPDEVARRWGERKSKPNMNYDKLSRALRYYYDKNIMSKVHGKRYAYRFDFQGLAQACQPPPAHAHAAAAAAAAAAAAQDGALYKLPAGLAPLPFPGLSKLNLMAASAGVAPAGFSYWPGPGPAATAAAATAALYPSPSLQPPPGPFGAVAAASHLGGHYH
Method in brief: as §1

ETV5 = ETV5 (Homo sapiens, UniProt P41161 1-510); conditions: protein: recombinant; tags: N-terminal GST; dsDNA, one strand shown
Method in brief: as §1

HSF1 = HSF1 (Homo sapiens, UniProt Q00613 1-529); conditions: protein: recombinant; tags: N-terminal GST; chain copies: 3; dsDNA, one strand shown
Method in brief: as §1

SPIC = target: T7, SPIC (Homo sapiens, UniProt Q8N5J4 1-248); conditions: protein: recombinant; tags: N-terminal GST; dsDNA, one strand shown
T7 sequence: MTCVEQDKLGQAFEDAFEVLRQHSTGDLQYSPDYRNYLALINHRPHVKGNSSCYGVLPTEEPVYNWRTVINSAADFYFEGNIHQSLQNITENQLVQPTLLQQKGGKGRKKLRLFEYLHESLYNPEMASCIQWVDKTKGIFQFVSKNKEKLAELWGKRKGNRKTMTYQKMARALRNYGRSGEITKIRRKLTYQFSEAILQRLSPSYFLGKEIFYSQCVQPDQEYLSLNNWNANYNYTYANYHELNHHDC
Method in brief: as §1

ELF4 = ELF4 (Homo sapiens, UniProt Q99607 1-663); conditions: protein: recombinant; tags: N-terminal GST; dsDNA, one strand shown
Method in brief: as §1

ELK4 = target: T8, ELK4 (Homo sapiens, UniProt P28324-2 1-405); conditions: protein: recombinant; tags: N-terminal GST; dsDNA, one strand shown
T8 sequence: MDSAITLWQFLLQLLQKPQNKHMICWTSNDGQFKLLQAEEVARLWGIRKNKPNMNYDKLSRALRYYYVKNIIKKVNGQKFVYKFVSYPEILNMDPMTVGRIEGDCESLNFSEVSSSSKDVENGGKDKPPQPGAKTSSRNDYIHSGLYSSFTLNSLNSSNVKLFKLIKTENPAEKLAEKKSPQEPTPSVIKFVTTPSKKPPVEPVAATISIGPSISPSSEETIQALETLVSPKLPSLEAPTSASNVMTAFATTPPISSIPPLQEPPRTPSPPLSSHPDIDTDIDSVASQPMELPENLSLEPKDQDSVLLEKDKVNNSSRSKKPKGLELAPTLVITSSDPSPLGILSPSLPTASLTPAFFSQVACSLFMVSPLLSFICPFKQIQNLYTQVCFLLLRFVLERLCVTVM
Method in brief: as §1

ELF3 = target: T9, ELF3 (Homo sapiens, UniProt P78545 1-371); conditions: protein: recombinant; tags: N-terminal GST; dsDNA, one strand shown
T9 sequence: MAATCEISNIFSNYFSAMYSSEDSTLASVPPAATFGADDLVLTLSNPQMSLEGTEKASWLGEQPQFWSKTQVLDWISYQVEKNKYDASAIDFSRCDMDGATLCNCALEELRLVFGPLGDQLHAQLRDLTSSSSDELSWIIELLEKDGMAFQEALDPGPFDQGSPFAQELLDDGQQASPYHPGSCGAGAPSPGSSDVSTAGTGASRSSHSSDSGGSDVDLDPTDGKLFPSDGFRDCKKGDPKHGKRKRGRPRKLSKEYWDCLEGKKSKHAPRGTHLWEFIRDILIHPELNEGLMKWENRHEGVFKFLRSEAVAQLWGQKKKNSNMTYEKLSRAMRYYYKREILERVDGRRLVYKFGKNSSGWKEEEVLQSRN
Method in brief: as §1

CRX = CRX (Homo sapiens, UniProt O43186 1-299); conditions: protein: recombinant; tags: N-terminal GST; dsDNA, one strand shown
Method in brief: as §1

ETV1 = ETV1 (Homo sapiens, UniProt P50549 1-477); conditions: protein: recombinant; tags: N-terminal GST; dsDNA, one strand shown
Method in brief: as §1

ETV2 = target: T10, ETV2 (Homo sapiens, UniProt O00321 1-342); conditions: protein: recombinant; tags: N-terminal GST; dsDNA, one strand shown
T10 sequence: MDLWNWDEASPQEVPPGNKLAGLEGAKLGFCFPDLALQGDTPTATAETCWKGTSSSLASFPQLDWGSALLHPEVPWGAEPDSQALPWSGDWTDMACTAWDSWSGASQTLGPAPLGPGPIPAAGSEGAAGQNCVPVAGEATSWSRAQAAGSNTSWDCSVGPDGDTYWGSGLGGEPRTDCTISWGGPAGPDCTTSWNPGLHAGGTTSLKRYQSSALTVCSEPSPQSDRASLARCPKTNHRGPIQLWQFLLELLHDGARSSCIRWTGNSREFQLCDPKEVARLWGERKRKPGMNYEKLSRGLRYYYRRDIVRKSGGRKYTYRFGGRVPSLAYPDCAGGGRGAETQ
Method in brief: as §1

Sequence of HSF1 (Q00613 whole entry): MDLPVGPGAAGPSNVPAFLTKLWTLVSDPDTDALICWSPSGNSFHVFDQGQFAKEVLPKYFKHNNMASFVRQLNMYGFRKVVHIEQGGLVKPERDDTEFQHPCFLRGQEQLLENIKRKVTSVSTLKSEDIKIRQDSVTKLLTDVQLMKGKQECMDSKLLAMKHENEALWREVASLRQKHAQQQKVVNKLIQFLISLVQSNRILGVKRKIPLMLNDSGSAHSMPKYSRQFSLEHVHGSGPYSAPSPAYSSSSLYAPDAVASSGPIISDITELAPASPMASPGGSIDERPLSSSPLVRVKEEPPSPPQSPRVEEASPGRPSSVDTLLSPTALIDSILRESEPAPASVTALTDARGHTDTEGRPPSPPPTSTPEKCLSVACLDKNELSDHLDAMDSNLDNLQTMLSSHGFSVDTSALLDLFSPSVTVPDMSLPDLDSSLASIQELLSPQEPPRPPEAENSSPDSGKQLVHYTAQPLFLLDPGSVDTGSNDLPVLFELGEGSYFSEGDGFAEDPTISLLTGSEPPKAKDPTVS
Sequence of ELF4 (Q99607 whole entry): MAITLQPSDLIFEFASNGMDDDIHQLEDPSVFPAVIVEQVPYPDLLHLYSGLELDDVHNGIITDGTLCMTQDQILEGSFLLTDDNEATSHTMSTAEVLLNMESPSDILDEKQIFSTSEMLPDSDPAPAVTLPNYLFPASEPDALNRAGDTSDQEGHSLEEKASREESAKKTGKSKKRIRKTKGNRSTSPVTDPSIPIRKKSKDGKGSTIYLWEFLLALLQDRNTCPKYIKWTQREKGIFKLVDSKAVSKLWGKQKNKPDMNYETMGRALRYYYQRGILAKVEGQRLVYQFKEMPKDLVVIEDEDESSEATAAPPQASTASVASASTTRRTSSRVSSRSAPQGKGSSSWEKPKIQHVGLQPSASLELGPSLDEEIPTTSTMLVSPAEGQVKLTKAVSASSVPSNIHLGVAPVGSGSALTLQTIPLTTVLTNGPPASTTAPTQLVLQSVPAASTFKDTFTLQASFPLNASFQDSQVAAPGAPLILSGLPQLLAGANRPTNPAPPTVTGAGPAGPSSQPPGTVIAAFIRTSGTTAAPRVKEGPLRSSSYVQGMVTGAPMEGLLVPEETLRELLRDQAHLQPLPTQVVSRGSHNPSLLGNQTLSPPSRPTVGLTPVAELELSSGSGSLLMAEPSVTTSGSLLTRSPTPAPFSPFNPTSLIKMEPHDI
Sequence of ETV5 (P41161 whole entry): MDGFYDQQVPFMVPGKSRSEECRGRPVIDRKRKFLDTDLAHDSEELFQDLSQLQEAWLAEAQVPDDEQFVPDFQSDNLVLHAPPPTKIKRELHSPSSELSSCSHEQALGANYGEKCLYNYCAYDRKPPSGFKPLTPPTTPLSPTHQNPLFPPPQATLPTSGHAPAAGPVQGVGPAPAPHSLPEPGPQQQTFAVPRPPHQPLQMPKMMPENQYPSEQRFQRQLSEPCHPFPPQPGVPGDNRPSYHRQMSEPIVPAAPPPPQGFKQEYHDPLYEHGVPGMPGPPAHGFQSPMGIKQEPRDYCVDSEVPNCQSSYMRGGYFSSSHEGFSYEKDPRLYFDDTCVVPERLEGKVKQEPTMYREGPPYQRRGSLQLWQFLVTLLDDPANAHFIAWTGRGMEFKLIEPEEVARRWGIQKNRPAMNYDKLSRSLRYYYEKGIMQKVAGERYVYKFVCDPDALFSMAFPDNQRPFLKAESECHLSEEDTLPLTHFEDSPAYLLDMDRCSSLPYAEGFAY
Sequence of SPIB (Q01892 whole entry): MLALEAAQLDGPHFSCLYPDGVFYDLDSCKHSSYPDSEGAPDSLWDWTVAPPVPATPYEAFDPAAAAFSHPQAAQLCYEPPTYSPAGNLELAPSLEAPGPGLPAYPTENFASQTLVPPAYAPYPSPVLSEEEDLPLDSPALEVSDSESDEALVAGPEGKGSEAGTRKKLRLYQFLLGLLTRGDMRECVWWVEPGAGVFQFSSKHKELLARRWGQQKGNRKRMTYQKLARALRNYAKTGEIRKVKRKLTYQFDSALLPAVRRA
Sequence of CRX (O43186 whole entry): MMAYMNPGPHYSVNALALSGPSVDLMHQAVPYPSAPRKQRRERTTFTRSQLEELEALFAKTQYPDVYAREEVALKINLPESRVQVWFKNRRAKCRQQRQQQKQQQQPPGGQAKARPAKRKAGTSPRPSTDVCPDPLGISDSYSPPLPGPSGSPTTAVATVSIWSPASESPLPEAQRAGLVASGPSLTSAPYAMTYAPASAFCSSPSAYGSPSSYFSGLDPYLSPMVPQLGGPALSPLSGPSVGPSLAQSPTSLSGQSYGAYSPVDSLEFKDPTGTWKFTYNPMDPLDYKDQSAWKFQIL
Sequence of ELF1 (P32519 whole entry): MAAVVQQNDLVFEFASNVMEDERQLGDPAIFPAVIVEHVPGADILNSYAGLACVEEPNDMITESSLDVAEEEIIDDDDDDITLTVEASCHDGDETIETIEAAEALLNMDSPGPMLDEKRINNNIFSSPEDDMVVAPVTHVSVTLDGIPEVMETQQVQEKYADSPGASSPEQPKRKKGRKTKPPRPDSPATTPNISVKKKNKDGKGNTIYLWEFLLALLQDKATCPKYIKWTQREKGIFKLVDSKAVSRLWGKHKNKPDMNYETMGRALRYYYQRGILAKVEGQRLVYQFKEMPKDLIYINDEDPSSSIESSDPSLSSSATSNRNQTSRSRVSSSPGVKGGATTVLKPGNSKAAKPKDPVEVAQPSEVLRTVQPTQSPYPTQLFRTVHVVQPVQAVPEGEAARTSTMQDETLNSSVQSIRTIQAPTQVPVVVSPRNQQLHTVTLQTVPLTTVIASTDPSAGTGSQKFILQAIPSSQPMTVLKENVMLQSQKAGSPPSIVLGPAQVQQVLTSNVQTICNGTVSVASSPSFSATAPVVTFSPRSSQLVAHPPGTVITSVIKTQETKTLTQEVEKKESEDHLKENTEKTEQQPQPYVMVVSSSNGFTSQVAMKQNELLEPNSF
Sequence of ETV1 (P50549 whole entry): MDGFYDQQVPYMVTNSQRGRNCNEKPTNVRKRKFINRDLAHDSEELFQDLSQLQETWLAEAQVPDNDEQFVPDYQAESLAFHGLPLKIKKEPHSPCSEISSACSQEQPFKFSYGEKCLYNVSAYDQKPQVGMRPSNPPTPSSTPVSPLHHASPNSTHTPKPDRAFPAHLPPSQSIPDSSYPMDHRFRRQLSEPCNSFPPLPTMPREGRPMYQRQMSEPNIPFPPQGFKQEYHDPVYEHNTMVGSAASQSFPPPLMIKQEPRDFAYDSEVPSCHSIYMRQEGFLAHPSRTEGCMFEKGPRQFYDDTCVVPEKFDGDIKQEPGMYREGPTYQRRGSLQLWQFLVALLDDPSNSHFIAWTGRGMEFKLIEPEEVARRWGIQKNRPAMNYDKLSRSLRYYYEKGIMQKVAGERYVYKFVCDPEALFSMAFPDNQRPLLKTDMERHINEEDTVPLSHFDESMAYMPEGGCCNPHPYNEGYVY

Sequence	binding signal (FLI1)	binding signal (ELK1)	binding signal (GABPA)	binding signal (ERG)	binding signal (ELF1)	binding signal (SPI1)	binding signal (SPIB)	binding signal (ELK3)	binding signal (FEV)	binding signal (ETV5)	binding signal (HSF1)	binding signal (SPIC)	binding signal (ELF4)	binding signal (ELK4)	binding signal (ELF3)	binding signal (CRX)	binding signal (ETV1)	binding signal (ETV2)
GCTTTT	1.06 fold enrichment (6-mer frequency, TF over GST control)	1.05 fold enrichment (6-mer frequency, TF over GST control)	1.16 fold enrichment (6-mer frequency, TF over GST control)	1 fold enrichment (6-mer frequency, TF over GST control)	1.09 fold enrichment (6-mer frequency, TF over GST control)	1.33 fold enrichment (6-mer frequency, TF over GST control)	1.16 fold enrichment (6-mer frequency, TF over GST control)	1.11 fold enrichment (6-mer frequency, TF over GST control)	1.07 fold enrichment (6-mer frequency, TF over GST control)	1.09 fold enrichment (6-mer frequency, TF over GST control)	1.12 fold enrichment (6-mer frequency, TF over GST control)	1.12 fold enrichment (6-mer frequency, TF over GST control)	1.18 fold enrichment (6-mer frequency, TF over GST control)	1.17 fold enrichment (6-mer frequency, TF over GST control)	1.14 fold enrichment (6-mer frequency, TF over GST control)	1.32 fold enrichment (6-mer frequency, TF over GST control)	1.1 fold enrichment (6-mer frequency, TF over GST control)	
AACCCA	1.05 fold enrichment (6-mer frequency, TF over GST control)	1.03 fold enrichment (6-mer frequency, TF over GST control)	1.02 fold enrichment (6-mer frequency, TF over GST control)	1.06 fold enrichment (6-mer frequency, TF over GST control)	1.06 fold enrichment (6-mer frequency, TF over GST control)	1 fold enrichment (6-mer frequency, TF over GST control)	1 fold enrichment (6-mer frequency, TF over GST control)	1.1 fold enrichment (6-mer frequency, TF over GST control)	1.03 fold enrichment (6-mer frequency, TF over GST control)	1.05 fold enrichment (6-mer frequency, TF over GST control)	1 fold enrichment (6-mer frequency, TF over GST control)	1.1 fold enrichment (6-mer frequency, TF over GST control)	1.1 fold enrichment (6-mer frequency, TF over GST control)	1.08 fold enrichment (6-mer frequency, TF over GST control)	1.04 fold enrichment (6-mer frequency, TF over GST control)			
ATCGTT	1.08 fold enrichment (6-mer frequency, TF over GST control)		1.01 fold enrichment (6-mer frequency, TF over GST control)	1.02 fold enrichment (6-mer frequency, TF over GST control)						1 fold enrichment (6-mer frequency, TF over GST control)	1.02 fold enrichment (6-mer frequency, TF over GST control)	1.03 fold enrichment (6-mer frequency, TF over GST control)	1.04 fold enrichment (6-mer frequency, TF over GST control)	1.12 fold enrichment (6-mer frequency, TF over GST control)	1.03 fold enrichment (6-mer frequency, TF over GST control)	1.14 fold enrichment (6-mer frequency, TF over GST control)	1.06 fold enrichment (6-mer frequency, TF over GST control)	1.13 fold enrichment (6-mer frequency, TF over GST control)
